This is an account of results in the antibiotic and cytotoxicity screens of Wong et al. (2023).

Screen size: about 39,000 compounds; about 1,500 (3.8%) were called active. Only a selection was taken, and actives are over-represented in it overall.

In the assay the test system is HSkMC (human skeletal muscle cells). Put plainly: cytotoxicity call (relative viability < 0.9). The conditions noted are these: 10 µM.
In the case of `COc1ccc(C#Cc2ccc3c(c2)[C@]2(C(=O)N3)[C@H](C(N)=O)[C@H]3C(=O)O[C@H](c4ccccc4)[C@H](c4ccccc4)N3[C@@H]2c2ccc(OCCO)cc2)cc1`, the cytotoxicity call was “inactive”.

As to `C[C@H]1CN([C@@H](C)CO)C(=O)c2cccc(NS(=O)(=O)c3ccc(F)cc3)c2O[C@@H]1CN(C)S(=O)(=O)c1cn(C)cn1`, the cytotoxicity call is “inactive”.

Take `C[C@@H]1CN([C@H](C)CO)C(=O)Cc2cc(NC(=O)Nc3ccc(C(F)(F)F)cc3)ccc2O[C@@H]1CN(C)S(C)(=O)=O`: the cytotoxicity call is “inactive”.

On to `Cc1noc(C)c1NC(=O)N(C)C[C@H]1Oc2ccc(NS(=O)(=O)c3cccs3)cc2CC(=O)N([C@@H](C)CO)C[C@@H]1C`, for which the cytotoxicity call was “inactive”.

Turning to `Cc1noc(C)c1NC(=O)Nc1cccc2c1O[C@H](CN(C)S(=O)(=O)c1ccccc1)[C@@H](C)CN([C@@H](C)CO)C2=O`, the cytotoxicity call was “inactive”.

Take `COc1ccc(NC(=O)Nc2ccc3c(c2)C(=O)N([C@@H](C)CO)C[C@@H](C)[C@H](CN(C)Cc2ccc(Cl)c(Cl)c2)OCCCC[C@@H](C)O3)cc1`: the cytotoxicity call is “inactive”.

`CC(C)(C)c1ccc(C(=O)Nc2cccc(C(F)(F)F)c2)cc1`: the cytotoxicity call is “inactive”.

For the molecule `C[C@@H]1CN([C@@H](C)CO)C(=O)c2ccccc2-c2ccccc2CO[C@@H]1CN(C)Cc1cccc(C(F)(F)F)c1`, the cytotoxicity call is “active”.

Regarding `C[C@H]1CN([C@@H](C)CO)C(=O)c2cccc(NC(=O)Nc3ccc(C(F)(F)F)cc3)c2O[C@H]1CN(C)S(=O)(=O)c1ccc(Cl)cc1`, the cytotoxicity call is “active”.

`COc1ccc([Si](C)(C)[C@@H]2[C@@H](CCO)O[C@]3(C(=O)N(Cc4ccc(N5C(=O)c6cccc7cccc5c67)cc4)c4ccccc43)[C@H]2C)cc1`: the cytotoxicity call is “inactive”.

On to `C[C@@H]1CCCCO[C@H](CN(C)C(=O)C2CCCCC2)[C@H](C)CN([C@H](C)CO)C(=O)c2cc(NS(=O)(=O)c3ccc(Cl)cc3)ccc2O1`, for which the cytotoxicity call is “inactive”.

For `O=C(N[C@H](c1ccc(F)cc1)c1ccc2ccccc2n1)C1CCN(Cc2cccc(C(F)(F)F)c2)CC1`, the cytotoxicity call was “active”.

Turning to `C[C@H](CO)N1C[C@H](C)[C@H](CN(C)C(=O)Nc2ccnc(N3CCOCC3)c2)OCc2cn(nn2)CCCC1=O`, the cytotoxicity call is “inactive”.

`O=C(C[C@@H]1C[C@H]2c3cc(NC(=O)C4CCOCC4)ccc3O[C@H]2[C@H](CO)O1)NCc1ccc2c(c1)OCO2`: the cytotoxicity call is “inactive”.

In the case of `COc1ccc(NC(=O)Nc2ccc3c(c2)C(=O)N([C@H](C)CO)C[C@H](C)[C@@H](CN(C)S(=O)(=O)c2c(C)noc2C)OCCCC[C@@H](C)O3)cc1`, the cytotoxicity call was “inactive”.

On to `OCCN1CCOCC1`, for which the cytotoxicity call is “inactive”.

Turning to `O=C(C[C@@H]1C[C@H]2c3cc(NC(=O)NC4CCCC4)ccc3O[C@H]2[C@H](CO)O1)NCc1ccc(-c2ccccc2)cc1`, the cytotoxicity call is “active”.

Turning to `COc1ccc(NC(=O)N(C)C[C@H]2Oc3ccc(NC(=O)Nc4ccc(C(F)(F)F)cc4)cc3CC(=O)N([C@H](C)CO)C[C@H]2C)cc1`, the cytotoxicity call was “inactive”.
